Among the data in PubChem BioAssay (NCI) are growth values, retold here.

The structures appear in SMILES notation. The panel holds about 83,000 compounds, 20% with a hit somewhere; the sample as a whole holds those more often.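 The endpoint reported here, percent growth, reads 100 for growth as untreated, 0 for no net growth and -100 for all cells dead.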 A number with no mark means an inactive call. Calls of active or inactive are those of the source. How the source made its calls: active means growth percent below 10; inactive means the rest.

The experiment deals with NCI-H522 lung. As to the kind of experiment: NCI-60 one-dose screen, 48 h (100 = growth as untreated, 0 = no growth, -100 = all killed). The settings on record: 10 µM unless noted.
`COc1cc2[nH]c(C(=O)c3cc(OC)c(OC)c(OC)c3)c(N)c2cc1C#CC1CC1`: the growth was -4.22% (active).
As to `COc1cc2c(cc1OC)C(=O)/C(=C/c1cc(-c3ccc4c(c3)OCO4)n[nH]1)C2`, the growth was -63.6% (active).
In the case of `NS(=O)(=O)c1ccc(CCNC(=O)/C=C/c2ccc(Cl)cc2)cc1` it was 89.8%; in that of `C/C(=N/NC(N)=S)C(=O)O`, 95.9%; in that of `Cc1ccc(-c2ccc(Nc3ccccc3)nn2)cc1S(N)(=O)=O`, 96.1%.
In the case of `CCC(c1ccc(OC)cc1)C(CC)c1ccc(O)c(CN2CCCCC2)c1` (stereo not drawn) it was 72.3%; in that of `COc1cc(-c2cc(-c3nc4ccc(F)cc4[nH]3)[nH]n2)cc(OC)c1OC`, 9.45% (active); in that of `COc1cccc(NC(=O)c2sc3nc4c(cc3c2N)C(=O)CCC4)c1`, -21.1% (active).
The figure for `NC1(N)C=CC2=C(C=C1)C1(N)C3=C(C=CC(N)(N)C=C3)N2C2(N)C3=C(C=CC(N)(N)C=C3)N1C1=C2C=CC(N)(N)C=C1` is 28.4%; for `COc1ccc(-c2nc3ccccn3c2-c2nc3ccc(Cl)cc3[nH]2)cc1` it is 73.9%.
On to `O=c1c(CNc2ccc(S(=O)(=O)Nc3nccs3)cc2)coc2ccccc12`, for which the growth is 82.8%.
The figure for `CN1CCN(c2nc(-c3cccc4ccccc34)nc3sc4c(c23)CCCCCC4)CC1` is 88.7%.
For `COc1ccc2nc(-c3cc(-c4cc(OC)c(OC)c(OC)c4)n[nH]3)[nH]c2c1`, the growth was -15.1% (active).
In the case of `COc1cccc(-c2nn(-c3ccccc3)cc2-c2ccnc(NCCNS(=O)(=O)c3ccc(Cl)cc3)c2)c1` it was 12.4%.
In the case of `O=S(=O)(NCCNc1cc(-c2cn(-c3ccccc3)nc2-c2cccc(O)c2)ccn1)c1ccc(C(F)(F)F)cc1` it was 55.7%; in that of `Cc1cc(C)c(NC(=O)c2sc3nc4c(cc3c2N)CCCC4)c(C)c1`, 4.49% (active); in that of `C/C(=N\Nc1cc(C)c2ccccc2n1)c1ccccn1`, -25.7% (active).
Consider `C=C1C(=O)O[C@H]2[C@H]1CC/C(Cn1cc(-c3ccc(OC)cc3)nn1)=C\CC[C@@]1(C)O[C@@H]21`, for which the growth is -78.7% (active).
In the case of `COC(=O)[C@]12CC[C@@H](C)[C@H](C)[C@@H]1C1=CC[C@@H]3[C@@]4(C)C[C@@H](OC(C)=O)[C@H](OC(C)=O)[C@@](C)(COC(C)=O)[C@@H]4[C@H](O)C[C@@]3(C)[C@]1(C)CC2` it was -2.94% (active).
Consider `COc1cccc(-c2nn(-c3ccccc3)cc2-c2ccnc(NCCCNS(=O)(=O)c3ccc(Cl)cc3)c2)c1`, for which the growth was 41.7%.
In the case of `O=c1c(CNc2ccc(S(=O)(=O)Nc3ncccn3)cc2)coc2ccccc12` it was 89.7%; in that of `COc1ccc(-c2cc(/C=C/C(=O)c3ccc(OC)c(OC)c3)[nH]n2)cc1`, 1.47% (active); in that of `C#Cc1cc2c(N)c(C(=O)c3cc(OC)c(OC)c(OC)c3)[nH]c2cc1OC`, -4.05% (active).
The figure for `O=S(=O)(NCCNc1cc(-c2cn(-c3ccccc3)nc2-c2cccc(O)c2)ccn1)c1ccc(F)cc1` is 4.98% (active).
Take `c1ccc2[nH]c(-c3cc(-c4ccc5c(c4)OCO5)n[nH]3)nc2c1`: the growth was 32.9%.
Take `COc1cccc(-c2nn(-c3ccccc3)cc2-c2ccnc(NCCCNS(=O)(=O)c3cccc(F)c3)c2)c1`: the growth was 9.36% (active).
In the case of `COc1cc(-c2cc(-c3nc4cc(Cl)c(Cl)cc4[nH]3)[nH]n2)cc(OC)c1OC` it was 45.8%.
In the case of `Oc1cc(/C=C/c2nc(N3CCOCC3)c3cc(Cl)c(Cl)cc3n2)cc(O)c1O`, the growth is 88.6%.
In the case of `Cc1cc(Nc2ccc(F)cc2)nc(N2CCN(c3ccnc4cc(Cl)ccc34)CC2)n1` it was 17.4%; in that of `COc1ccc(/C=C/C(=O)NCC(C)O)cc1` (stereo not drawn), 85%.
The figure for `COc1ccc(-c2cc(/C=C/C(=O)c3ccc(N)cc3)[nH]n2)cc1` is -24.3% (active); for `CSc1ccc(N(C)c2nc(C)nc3c2CCC3)cc1` it is -26.7% (active).
The figure for `OCCNc1nc(Nc2ccc(Cl)c(Cl)c2)nc2ccccc12` is 62%.
Regarding `COc1cc(-c2cc(-c3nc4ccccc4[nH]3)[nH]n2)cc(OC)c1OC`, the growth was 37.2%.
The figure for `O=C1CCN2C(=O)Nc3ccccc3C2C1` (stereo not drawn) is 100%; for `Cc1[c-]onc1C.Cc1[c-]onc1C.[Ag].[Ag].[NH-]S(=O)(=O)c1ccc(N=Nc2cc(N=Nc3ccc(S([NH-])(=O)=O)cc3)c3c(NC(=O)C(Cl)Cl)cccc3c2OC(=O)C(Cl)Cl)cc1` it is -85.7% (active); for `Clc1ccc(Cn2cc(-c3nc4ccc(Br)nc4n3Cc3ccc(Cl)cc3)c3cccnc32)cc1` it is 70%.
On to `COC(=O)[C@]12CC[C@@H](C)[C@H](C)[C@@H]1C1=CC[C@@H]3[C@@]4(C)C[C@@H](OC(C)=O)[C@H](O)[C@@](C)(COC(C)=O)[C@@H]4[C@H](O)C[C@@]3(C)[C@]1(C)CC2`, for which the growth is -81.6% (active).
